The values below come from PubChem BioAssay.

The nature of assay [1]: antimalarial activity against Dd2 strain (AID 2302;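 active = growth inhibition above 50% at the single 2 µM test dose, taken to imply half-maximal potency below 2 µM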;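 also: 0% = DMSO untreated growth and 100% = chloroquine plus artemisinin killed control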). The settings on record: P. falciparum Dd2 in RBCs, LDH growth readout, 72 h; at 2 µM; active compounds read high.
Assay [2] in a line: human hepatoma cell viability loss – ATP luminescence, cytotoxicity control for P. falciparum antimalarial project, primary screen (AID 2303;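 active = inhibition above 50%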;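 also: 0% = DMSO wells and 100% = digitonin-killed cells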). To be noted: HepG2 viability, 24-48 h, at 10 µM, active compounds read high.
Assay [3] concerns the target L-lactate dehydrogenase (Plasmodium falciparum (isolate CDC / Honduras)) (UniProt Q27743). In words: PfLDH activity inhibition – cell lysate, 3D7 strain, counter-screen for P. falciparum growth inhibition project (AID 2304).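 Also: 0% = vehicle and 100% = reference inhibitor.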 To be noted: P. falciparum 3D7 crude extract, LDH APAD/NBT absorbance; at 2 µM; active compounds read high. (In general: The purpose of a counterscreen is to sort out artefacts and off-target activity.)

Assay [4] can be described thus: inhibition of 3D7 malaria parasite growth – strain 3D7 (AID 2306).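 Also: 0% = DMSO wells and 100% = chloroquine plus artemisinin control wells.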 To be noted: P. falciparum 3D7 erythrocytic growth, LDH absorbance, 72 h; at 2 µM; active compounds read high.
In assay [5] the target is Calcium-dependent protein kinase 1 (Plasmodium falciparum (isolate 3D7)) (UniProt P62344). In words: PfCDPK1 kinase inhibitors, biochemical, TCAMS library (AID 1159585; cut-off not given, nearly all actives have IC50 up to about 0.98 µM;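 also: inhibitors leave more ATP so luminescence rises with inhibition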). To be noted: recombinant PfCDPK1, Kinase-Glo ATP depletion luminescence. In general terms: Kinase-Glo reads ATP consumption through a luciferase reaction.
Sequence of Calcium-dependent protein kinase 1 (Plasmodium falciparum (isolate 3D7)) (P62344 whole entry, looked up): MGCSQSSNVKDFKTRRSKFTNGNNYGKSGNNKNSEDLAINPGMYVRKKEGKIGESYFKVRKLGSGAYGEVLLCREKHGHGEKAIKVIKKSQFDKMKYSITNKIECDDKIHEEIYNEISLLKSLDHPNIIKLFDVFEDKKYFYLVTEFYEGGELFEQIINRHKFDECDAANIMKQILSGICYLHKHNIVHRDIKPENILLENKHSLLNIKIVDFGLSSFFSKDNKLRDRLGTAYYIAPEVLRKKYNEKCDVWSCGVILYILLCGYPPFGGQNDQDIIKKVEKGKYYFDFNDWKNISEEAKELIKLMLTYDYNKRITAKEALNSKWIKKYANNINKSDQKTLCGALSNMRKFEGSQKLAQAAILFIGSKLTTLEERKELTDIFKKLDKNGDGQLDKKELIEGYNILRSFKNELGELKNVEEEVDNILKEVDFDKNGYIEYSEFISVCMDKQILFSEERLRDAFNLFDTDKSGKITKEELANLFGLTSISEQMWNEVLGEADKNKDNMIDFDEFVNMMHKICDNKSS
Assay [6] addresses Plasmodium falciparum protein kinase 6 (PK6, PF3D7_1337100) (UniProt Q8IDW1). The experiment in a line: PfPK6 kinase inhibitors, biochemical, TCAMS library (AID 1159586). The settings on record: recombinant PfPK6, Kinase-Glo ATP depletion luminescence.
For assay [7], the target named is Protein kinase 7 (PK7), Plasmodium falciparum 3D7 (PF3D7_0213400) (UniProt Q7YTF7). In words: inhibition of Plasmodium PK7 catalytic activity – biochemical, TCAMS antimalarial set, Kinase-Glo luminescence (AID 1159587). The settings on record: recombinant PfPK7, Kinase-Glo ATP depletion luminescence.
Sequence of Protein kinase 7 (PK7), Plasmodium falciparum 3D7 (PF3D7_0213400) (Q7YTF7 1-343): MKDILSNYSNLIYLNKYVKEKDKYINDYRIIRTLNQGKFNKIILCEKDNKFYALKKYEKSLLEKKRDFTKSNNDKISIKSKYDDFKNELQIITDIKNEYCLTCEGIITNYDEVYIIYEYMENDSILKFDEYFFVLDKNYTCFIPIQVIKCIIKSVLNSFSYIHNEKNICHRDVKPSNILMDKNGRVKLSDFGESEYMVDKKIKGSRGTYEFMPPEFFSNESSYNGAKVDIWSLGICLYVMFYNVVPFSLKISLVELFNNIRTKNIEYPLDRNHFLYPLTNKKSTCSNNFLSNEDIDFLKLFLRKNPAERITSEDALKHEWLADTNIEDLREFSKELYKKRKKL
The target of assay [8] is Calcium-dependent protein kinase 4 (Plasmodium falciparum (isolate 3D7)) (UniProt Q8IBS5). In words: PfCDPK4 kinase inhibitors, biochemical, TCAMS library (AID 1159588; cut-off not given, nearly all actives have IC50 up to about 0.91 µM). The settings on record: recombinant PfCDPK4, Kinase-Glo ATP depletion luminescence.
Sequence of Calcium-dependent protein kinase 4 (Plasmodium falciparum (isolate 3D7)) (Q8IBS5 whole entry, looked up): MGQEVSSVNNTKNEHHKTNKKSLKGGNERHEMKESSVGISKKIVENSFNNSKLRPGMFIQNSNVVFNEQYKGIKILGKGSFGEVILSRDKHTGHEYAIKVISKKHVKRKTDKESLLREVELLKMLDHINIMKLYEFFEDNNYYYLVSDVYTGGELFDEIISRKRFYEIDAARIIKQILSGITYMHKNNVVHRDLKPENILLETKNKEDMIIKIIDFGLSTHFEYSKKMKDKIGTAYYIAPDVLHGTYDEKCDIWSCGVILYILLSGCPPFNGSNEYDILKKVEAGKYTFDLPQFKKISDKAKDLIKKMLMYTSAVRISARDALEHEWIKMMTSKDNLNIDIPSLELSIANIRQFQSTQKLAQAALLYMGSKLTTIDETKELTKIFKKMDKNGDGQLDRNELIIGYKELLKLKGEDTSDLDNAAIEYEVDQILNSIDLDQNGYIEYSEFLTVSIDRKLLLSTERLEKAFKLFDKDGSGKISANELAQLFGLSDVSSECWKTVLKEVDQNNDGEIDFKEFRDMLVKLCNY

Values without a mark were called inactive. For part of these data: Potency and affinity values are given separately. The source made the active and inactive calls. Unless noted, no rule for the calls is given here.

Sequence of L-lactate dehydrogenase (Plasmodium falciparum (isolate CDC / Honduras)) (Q27743 whole entry, looked up): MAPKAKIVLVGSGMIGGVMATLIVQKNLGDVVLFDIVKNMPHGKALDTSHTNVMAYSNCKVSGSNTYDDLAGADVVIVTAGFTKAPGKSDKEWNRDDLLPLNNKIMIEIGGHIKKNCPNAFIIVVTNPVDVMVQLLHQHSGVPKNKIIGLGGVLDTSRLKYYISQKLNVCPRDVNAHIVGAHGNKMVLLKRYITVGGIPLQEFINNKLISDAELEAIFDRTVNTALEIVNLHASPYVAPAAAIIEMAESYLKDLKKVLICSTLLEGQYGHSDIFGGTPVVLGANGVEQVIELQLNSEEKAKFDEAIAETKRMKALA
Sequence of Plasmodium falciparum protein kinase 6 (PK6, PF3D7_1337100) (Q8IDW1 1-305): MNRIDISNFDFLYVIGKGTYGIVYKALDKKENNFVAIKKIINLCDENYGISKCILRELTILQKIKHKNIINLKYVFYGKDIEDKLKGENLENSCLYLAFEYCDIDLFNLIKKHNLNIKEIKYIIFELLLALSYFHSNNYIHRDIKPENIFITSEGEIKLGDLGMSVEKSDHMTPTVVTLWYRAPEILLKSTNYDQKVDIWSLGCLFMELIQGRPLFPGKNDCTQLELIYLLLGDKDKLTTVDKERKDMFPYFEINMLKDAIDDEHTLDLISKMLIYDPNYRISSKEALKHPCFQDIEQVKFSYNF

`Cc1ccc2nc3ccccc3c(NCCN3CCN(C)CC3)c2c1`: the growth inhibition is 6% in assay [1] and 101% (active) in assay [4]. Also, the inhibition in assay [2] is 19%; in assay [3], -7%. For the same molecule, the result in assay [5], in assay [6], in assay [7] and in assay [8] was inactive.

As to `CN1CCN(c2cc(NC(=O)Nc3cccc(Cl)c3Cl)ccc2Cl)CC1`, the growth inhibition in assay [1] is 21%; in assay [4], 102% (active). For the same molecule, the inhibition in assay [2] and in assay [3] was 2% throughout. The result in assay [5], in assay [6], in assay [7] and in assay [8] was inactive.

`COc1ccc(C(=O)CCC(=O)N(Cc2ccc(-c3ccc(CNCCc4ccc(S(C)(=O)=O)cc4)cn3)cc2)C(C)CN(C)C)cc1F` (stereo not drawn): the growth inhibition in assay [1] is 85% (active); in assay [4], 98% (active). Further, the inhibition in assay [2] is 13%; in assay [3], -8%. Further, the result in assay [5], in assay [6], in assay [7] and in assay [8] was inactive.

In the case of `CC(C)NCc1ccc(-c2cccc(-c3nc4ccc(F)cc4[nH]3)c2)cc1`, the values for the growth inhibition in assay [1] and in assay [4] were 96% (active) and 101% (active), respectively. Besides, the inhibition in assay [2] is 14%; in assay [3] it was -4%. For the same molecule, the result in assay [5], in assay [6], in assay [7] and in assay [8] was inactive.

Consider `COC1CCC(C(=O)Nc2ccc(-c3cccc(-c4nc5ccc(C(F)(F)F)cc5[nH]4)c3)cc2)CC1` (stereo not drawn), for which the growth inhibition in assay [1] is 48%; in assay [4] it was 85% (active). For the same molecule, the figures for the inhibition in assay [2] and in assay [3] were 69% (active) and -2%, respectively. Also, the outcome in assay [5], in assay [6], in assay [7] and in assay [8] was inactive.

As to `O=C(NC1CCN(Cc2ccccc2O)C1)c1ccc(-c2ccccc2)cc1` (stereo not drawn), the growth inhibition is 25% in assay [1] and 99% (active) in assay [4]. Besides, the inhibition was -5% in assay [2] and 4% in assay [3]. Also, the outcome in assay [5], in assay [6], in assay [7] and in assay [8] was inactive.

Consider `CCCC1(NC[C@@H](O)[C@H](Cc2ccccc2)NC(=O)c2cc(NCC)cc(N3CCCCS3(=O)=O)c2)CC1`, for which the growth inhibition in assay [1] and in assay [4] was 98% (active) in each case. Also, the inhibition in assay [2] was 1%; in assay [3], 0%. Moreover, the result in assay [5], in assay [6], in assay [7] and in assay [8] was inactive.

Consider `O=C(/C=C/c1ccc([N+](=O)[O-])cc1)N1CCC(NS(=O)(=O)c2ccc(F)cc2)CC1`, for which the growth inhibition in assay [1] was -2%; in assay [4], 96% (active). The figures for the inhibition in assay [2] and in assay [3] were -7% and -10%, respectively. For the same molecule, the result in assay [5], in assay [6], in assay [7] and in assay [8] was inactive.

Regarding `O=C(CC1CCCC1)Nc1ccc2c(c1)CCC2`, the figures for the growth inhibition in assay [1] and in assay [4] were -2% and 93% (active), respectively. Also, the results for the inhibition in assay [2] and in assay [3] were -1% and 2%, respectively. The outcome in assay [5], in assay [6], in assay [7] and in assay [8] was inactive.

Regarding `CCOC(=O)CCCCOc1c(OC)cc(Cc2cnc(N)nc2N)cc1OC`, the growth inhibition in assay [1] is 0%; in assay [4], 95% (active). The inhibition is -8% in assay [2] and 5% in assay [3]. For the same molecule, the outcome in assay [5], in assay [6], in assay [7] and in assay [8] was inactive.

`COc1ccc2ncc(F)c(CCN3C[C@@H]4CCC[C@]4(CNCc4ccc5c(n4)NC(=O)CS5)C3)c2n1`: the growth inhibition in assay [1] is 28%; in assay [4], 87% (active). Besides, the inhibition in assay [2] was 18%; in assay [3] it was 2%. Also, the outcome in assay [5], in assay [6], in assay [7] and in assay [8] was inactive.

Take `Cc1cccc2[nH]c(-c3cccc(-c4ccc(NC(=O)C5CC(=O)Nc6ccccc65)cc4)c3)nc12` (stereo not drawn): the growth inhibition is 56% (active) in assay [1] and 87% (active) in assay [4]. For the same molecule, the values for the inhibition in assay [2] and in assay [3] were 15% and 3%, respectively. For the same molecule, the outcome in assay [5], in assay [6], in assay [7] and in assay [8] was inactive.

As to `CNC(=O)c1cnc(Nc2ccc(N3CCN(C)CC3)cc2)nc1Nc1cccc(OC(C)C)c1`, the growth inhibition was 102% (active) in assay [1] and 100% (active) in assay [4]. The inhibition in assay [2] is 16%; in assay [3], 4%. Also, the outcome in assay [5], in assay [6], in assay [7] and in assay [8] was inactive.

For `COc1ccc2c(NN=Cc3ccccc3)ccnc2c1`, the growth inhibition in assay [1] was 98% (active); in assay [4], 101% (active). For the same molecule, the results for the inhibition in assay [2] and in assay [3] were 18% and -5%, respectively. Further, the outcome in assay [5], in assay [6], in assay [7] and in assay [8] was inactive.

With `COc1ccccc1Cn1ccnc1SCC(=O)Nc1cc(C(F)(F)F)ccc1Cl`, the growth inhibition in assay [1] is 97% (active); in assay [4] it was 96% (active). The figures for the inhibition in assay [2] and in assay [3] were 12% and 1%, respectively. For the same molecule, the result in assay [5], in assay [6], in assay [7] and in assay [8] was inactive.

Consider `Cc1ccc2nc(C)cc(NN=Cc3ccccc3F)c2c1`, for which the results for the growth inhibition in assay [1] and in assay [4] were 100% (active) and 97% (active), respectively. The inhibition in assay [2] is 36%; in assay [3], -3%. Moreover, the outcome in assay [5], in assay [6], in assay [7] and in assay [8] was inactive.

For the molecule `COc1ccc(CNC(=O)NC2CCN(c3ccnc(Nc4ccc(F)cc4)n3)CC2)cc1`, the growth inhibition in assay [1] was 4%; in assay [4], 87% (active). Besides, the results for the inhibition in assay [2] and in assay [3] were 16% and -6%, respectively. In addition, the outcome in assay [5], in assay [6], in assay [7] and in assay [8] was inactive.

As for `O=C(NC1CCN(c2ccnc3cc(Cl)ccc23)C1)c1ccc(F)cc1` (stereo not drawn), the growth inhibition in assay [1] is 97% (active); in assay [4], 94% (active). The inhibition in assay [2] is 26%; in assay [3] it was 4%. Further, the result in assay [5], in assay [6], in assay [7] and in assay [8] was inactive.

Take `Oc1ccc2[nH]cc(C3CCN(CCC(c4ccccc4)c4ccccc4)CC3)c2c1`: the growth inhibition in assay [1] was 42%; in assay [4] it was 90% (active). Besides, the inhibition in assay [2] is 27%; in assay [3], -3%. The outcome in assay [5], in assay [6], in assay [7] and in assay [8] was inactive.

`CCCCCCCCn1c2c(c(=N)c3c1CCC3)CCCC2`: the growth inhibition in assay [1] is 100% (active); in assay [4], 101% (active). The inhibition is 57% (active) in assay [2] and 2% in assay [3]. The outcome in assay [5], in assay [6], in assay [7] and in assay [8] was inactive.

With `CCOc1ccc2c(NN=Cc3cccc(OC)c3OC)cc(C)nc2c1`, the values for the growth inhibition in assay [1] and in assay [4] were 85% (active) and 102% (active), respectively. Also, the inhibition in assay [2] was 4%; in assay [3], 3%. The result in assay [5], in assay [6], in assay [7] and in assay [8] was inactive.

One may read the inhibition as the drop in the measured response relative to a control, in per cent.
